Structures are written as SMILES. Counter-ions that a name gives are not always drawn. ± gives the standard deviation of the averaged measurements.

Assay [1] concerns Saccharomyces cerevisiae BY4741 SeMeCo community. Put plainly: mean cell size (pixel area) (pixels); higher = larger cells. Conditions: 10 µM; 24 h; SM minimal medium. Put shortly: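 In this assay, mean cell pixel area per well was obtained from automated confocal images of paraformaldehyde-fixed yeast analysed in Harmony. The cells were a Saccharomyces cerevisiae BY4741 community with four plasmids, each complementing one auxotrophy and carrying a fluorescent marker, grown for 24 h in SM medium with drug at a final 10 µM in 384-well plates. Values are averaged across 3 replicates. Same SeMeCo high-content imaging drug screen: Selleck FDA-approved drugs at 10 µM, 24 h in SM medium, 384-well plates, 3 replicates.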

For assay [2] the test system is unchanged. Put plainly: z-score of prototroph abundance vs DMSO median; higher = larger share of this subpopulation than in DMSO controls. The note with it: 10 µM; 24 h; SM minimal medium; subpopulation (auxotrophy): Prototroph. Put shortly: (§1)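 Subpopulation abundance was reported as a z-score against the median of vehicle wells. The Saccharomyces cerevisiae BY4741 community, carrying four plasmids that each restored one auxotrophy and encoded a distinct fluorescent protein, was grown 24 h in minimal SM medium in 384-well plates holding library drugs at 10 µM final. Cells were paraformaldehyde-fixed and imaged by automated confocal microscopy, with single-auxotroph fluorescent strains used for thresholds and autofluorescence correction.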

Assay [3] shares this test system. Put plainly: z-score of subpopulation abundance vs DMSO median, subpopulation auxotrophic for M; higher = larger share of this subpopulation than in DMSO controls. The note with it: 10 µM; 24 h; SM minimal medium; subpopulation (auxotrophy): M. The method in brief: as §1
Assay [4] shares this test system. The assay is described as follows: z-score of subpopulation abundance vs DMSO median, subpopulation auxotrophic for L; higher = larger share of this subpopulation than in DMSO controls. The note with it: 10 µM; 24 h; SM minimal medium; subpopulation (auxotrophy): L. Put shortly: as §1
Assay [5] shares this test system. Put plainly: z-score of subpopulation abundance vs DMSO median, subpopulation auxotrophic for U; higher = larger share of this subpopulation than in DMSO controls. Conditions: 10 µM; 24 h; SM minimal medium; subpopulation (auxotrophy): U. Put shortly:
as §1

For assay [6] the test system is unchanged. Put plainly: z-score of subpopulation abundance vs DMSO median, subpopulation auxotrophic for H; higher = larger share of this subpopulation than in DMSO controls. Conditions: 10 µM; 24 h; SM minimal medium; subpopulation (auxotrophy): H. The method in brief:
as §1

Assay [7] shares this test system. The assay is described as follows: z-score of subpopulation abundance vs DMSO median, subpopulation auxotrophic for LU; higher = larger share of this subpopulation than in DMSO controls. Conditions: 10 µM; 24 h; SM minimal medium; subpopulation (auxotrophy): LU. Put shortly: as §1
Assay [8] shares this test system. Put plainly: z-score of subpopulation abundance vs DMSO median, subpopulation auxotrophic for LM; higher = larger share of this subpopulation than in DMSO controls. Conditions: 10 µM; 24 h; SM minimal medium; subpopulation (auxotrophy): LM. The method in brief:
as §1

For assay [9] the test system is unchanged. The assay is described as follows: z-score of subpopulation abundance vs DMSO median, subpopulation auxotrophic for HM; higher = larger share of this subpopulation than in DMSO controls. Conditions: 10 µM; 24 h; SM minimal medium; subpopulation (auxotrophy): HM. Put shortly:
as §1

Assay [10] has the same test system. The assay is described as follows: z-score of subpopulation abundance vs DMSO median, subpopulation auxotrophic for HU; higher = larger share of this subpopulation than in DMSO controls. Conditions: 10 µM; 24 h; SM minimal medium; subpopulation (auxotrophy): HU. Put shortly:
as §1

For assay [11] the test system is unchanged. Put plainly: z-score of subpopulation abundance vs DMSO median, subpopulation auxotrophic for HL; higher = larger share of this subpopulation than in DMSO controls. Conditions: 10 µM; 24 h; SM minimal medium; subpopulation (auxotrophy): HL. The method in brief:
as §1

Assay [12] shares this test system. Put plainly: z-score of subpopulation abundance vs DMSO median, subpopulation auxotrophic for HLU; higher = larger share of this subpopulation than in DMSO controls. Conditions: 10 µM; 24 h; SM minimal medium; subpopulation (auxotrophy): HLU. Put shortly:
as §1

The test system is the same in assay [13]. The assay is described as follows: z-score of subpopulation abundance vs DMSO median, subpopulation auxotrophic for HLM; higher = larger share of this subpopulation than in DMSO controls. Conditions: 10 µM; 24 h; SM minimal medium; subpopulation (auxotrophy): HLM. Put shortly: as §1
For assay [14] the test system is unchanged. The assay is described as follows: z-score of subpopulation abundance vs DMSO median, subpopulation auxotrophic for LUM; higher = larger share of this subpopulation than in DMSO controls. Conditions: 10 µM; 24 h; SM minimal medium; subpopulation (auxotrophy): LUM. The method in brief:
as §1

Assay [15] has the same test system. The assay is described as follows: z-score of subpopulation abundance vs DMSO median, subpopulation auxotrophic for HLUM; higher = larger share of this subpopulation than in DMSO controls. The note with it: 10 µM; 24 h; SM minimal medium; subpopulation (auxotrophy): HLUM. Put shortly: as §1
Assay [16] has the same test system. Put plainly: z-score of subpopulation abundance vs DMSO median, subpopulation auxotrophic for UM; higher = larger share of this subpopulation than in DMSO controls. The note with it: 10 µM; 24 h; SM minimal medium; subpopulation (auxotrophy): UM. The method in brief: as §1

The molecule `NC(=O)C(c1ccccc1)(c1ccccc1)[C@@H]1CCN(CCc2ccc3c(c2)CCO3)C1` [Darifenacin HBr] gave a mean cell size in assay [1] of 12.4 ± 0.39. Moreover, the “z-score of prototroph abundance” value in assay [2] is 0.34. In addition, the “z-score of subpopulation abundance” value in assay [3] is 0.85; in assay [4] it was -0.21; in [5] it was 0.01; in assay [6], -1.43; in assay [7], -0.1; in [8], -0.2. The “z-score of subpopulation abundance” value in assay [9] was -0.73; in [10], -0.14; in assay [11], -0.56; in assay [12], -0.45; in assay [13], -0.63; in [14], -0.55. For the same molecule, the “z-score of subpopulation abundance” value in [15] was -0.5.

On to `O=c1cc(-c2ccc(O)c(O)c2)oc2cc(O)cc(O)c12` [Luteolin], for which the mean cell size in assay [1] came to 12.5 ± 0.16. For the same molecule, in assay [2], the “z-score of prototroph abundance” value was -0.73. In addition, the “z-score of subpopulation abundance” value was -0.18 in [3]; 1.23 in [4]; 0.21 in assay [5]; 0.27 in assay [6]; 0.96 in assay [7]; 0.14 in assay [8]. The “z-score of subpopulation abundance” value in assay [10] was 1.42; in assay [16], -0.52; in assay [12], 0.05; in [13], -0.56; in assay [14], 0.16; in [15] it was -0.27.

`CN[C@H]1CC[C@@H](c2ccc(Cl)c(Cl)c2)c2ccccc21` [Sertraline HCl] gave a mean cell size in assay [1] of 12.4 ± 0.056. For the same molecule, the “z-score of prototroph abundance” value in assay [2] came out at 1.15. Moreover, the “z-score of subpopulation abundance” value in assay [3] is 0.18; in assay [4], -0.29; in [5] it was -0.41; in [7], -0.7; in assay [10], -1.26; in assay [16], -0.56. In addition, the “z-score of subpopulation abundance” value in assay [11] is -0.5; in assay [12], -0.32; in assay [13], -0.66; in assay [14] it was -1.09; in [15] it was -0.97.

Regarding `COc1ccc(C(C)=O)c(O)c1` [Paeonol], the mean cell size in assay [1] is 12.4 ± 0.15. In assay [2], the “z-score of prototroph abundance” value was -0.25. In addition, the “z-score of subpopulation abundance” value in assay [3] was -0.69; in assay [4], 0.17; in assay [5], 0.71; in assay [6] it was 0.01; in [7], 0.12; in assay [8], 0.14. The “z-score of subpopulation abundance” value in assay [9] is -0.35; in assay [10], 0.44; in assay [16], 0.01; in assay [11], -0.25; in assay [12], -0.12; in [13], -0.22. The “z-score of subpopulation abundance” value in assay [15] was 0.01.

On to `CCCNCC(O)COc1ccccc1C(=O)CCc1ccccc1` (configuration not stated) [Propafenone HCl], for which the mean cell size in assay [1] was found to be 12.36 ± 0.1. The “z-score of subpopulation abundance” value in assay [3] is -0.38; in assay [4], -0.54; in assay [5], 0.55; in [6], -0.52; in [7], -0.32; in assay [9] it was -0.15. The “z-score of subpopulation abundance” value was 0.58 in assay [10]; -0.37 in assay [11]; -0.61 in [12]; -0.63 in assay [13]; 0.61 in assay [14]; 0.05 in assay [15].

`CCN(CC)C(=O)C1(c2ccccc2)CC1CN` (configuration not stated) [Milnacipran HCl]: the mean cell size in [1] was 12.3 ± 0.28. Besides, in assay [2], the “z-score of prototroph abundance” value was determined as 0.28. Besides, the “z-score of subpopulation abundance” value was -0.86 in [3]; 0.74 in assay [4]; 0.47 in [5]; -1.04 in assay [6]; 0.01 in [7]; 0 in assay [8]. In addition, the “z-score of subpopulation abundance” value in assay [9] is -0.8; in assay [10], -0.14; in assay [16] it was 0.33; in assay [11], -0.61; in [12] it was -0.08; in [13], -0.14. For the same molecule, the “z-score of subpopulation abundance” value in [15] is -0.13.

As for `COc1cc([C@@H]2c3cc4c(cc3[C@@H](O[C@@H]3O[C@@H]5CO[C@@H](C)O[C@H]5[C@H](O)[C@H]3O)[C@H]3COC(=O)[C@H]23)OCO4)cc(OC)c1O` [Etoposide], the mean cell size in assay [1] came out at 12.44 ± 0.11. Moreover, the “z-score of subpopulation abundance” value in assay [3] came out at 0.21; in assay [4] it was 0.2; in assay [5], 0.39; in assay [7] it was 0.39; in assay [8] it was 0.96; in [9], 0.36. Moreover, the “z-score of subpopulation abundance” value in assay [16] turned out to be 0.47; in assay [12], 0.56; in assay [13], 0.66; in [14], 0.64; in [15], 1.05.

The values above are taken from the supplement of paper PMC8975748.
